Each structure is given as a SMILES string. Unmarked numbers belong to inactive results. For some of these results: Potency and affinity values are given separately. Calls of active or inactive are those of the source. Unless noted, how the calls were made is not given here.

The source of these data is PubChem BioAssay.

Assay [1] can be described thus: antimalarial activity against Dd2 strain (AID 2302;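 active means growth inhibition above 50% at the single 2 µM test dose, taken to imply half-maximal potency below 2 µM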;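 further: 0% = DMSO untreated growth and 100% = chloroquine plus artemisinin killed control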). The settings on record: P. falciparum Dd2 in RBCs, LDH growth readout, 72 h; at 2 µM; stronger effect = higher value.
A short description of assay [2]: human hepatoma cell viability loss – ATP luminescence, cytotoxicity control for P. falciparum antimalarial project, primary screen (AID 2303;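 active means inhibition above 50%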;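 further: 0% = DMSO wells and 100% = digitonin-killed cells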). The conditions noted are these: HepG2 viability, 24-48 h, at 10 µM, stronger effect = higher value.
Assay [3] concerns the target L-lactate dehydrogenase (Plasmodium falciparum (isolate CDC / Honduras)) (UniProt Q27743). Kind of assay: PfLDH activity inhibition – cell lysate, 3D7 strain, counter-screen for P. falciparum growth inhibition project (AID 2304).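 Further: 0% = vehicle and 100% = reference inhibitor.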 The conditions noted are these: P. falciparum 3D7 crude extract, LDH APAD/NBT absorbance; at 2 µM; stronger effect = higher value. (Counterscreens check selectivity or assay interference.)

Assay [4] is described as follows: inhibition of 3D7 malaria parasite growth – strain 3D7 (AID 2306).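 Further: 0% = DMSO wells and 100% = chloroquine plus artemisinin control wells.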 The settings on record: P. falciparum 3D7 erythrocytic growth, LDH absorbance, 72 h; at 2 µM; stronger effect = higher value.
Assay [5] addresses Calcium-dependent protein kinase 1 (Plasmodium falciparum (isolate 3D7)) (UniProt P62344). Kind of assay: PfCDPK1 kinase inhibitors, biochemical, TCAMS library (AID 1159585; cut-off not given, nearly all actives have IC50 up to about 0.98 µM;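 further: inhibitors leave more ATP so luminescence rises with inhibition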). The conditions noted are these: recombinant PfCDPK1, Kinase-Glo ATP depletion luminescence. (In Kinase-Glo more light means more ATP remaining.)
Assay [6] addresses Plasmodium falciparum protein kinase 6 (PK6, PF3D7_1337100) (UniProt Q8IDW1). Kind of assay: PfPK6 kinase inhibitors, biochemical, TCAMS library (AID 1159586). The settings on record: recombinant PfPK6, Kinase-Glo ATP depletion luminescence.
Assay [7] addresses Protein kinase 7 (PK7), Plasmodium falciparum 3D7 (PF3D7_0213400) (UniProt Q7YTF7). Put plainly: inhibition of Plasmodium PK7 catalytic activity – biochemical, TCAMS antimalarial set, Kinase-Glo luminescence (AID 1159587). The settings on record: recombinant PfPK7, Kinase-Glo ATP depletion luminescence.
Assay [8] addresses Calcium-dependent protein kinase 4 (Plasmodium falciparum (isolate 3D7)) (UniProt Q8IBS5). Put plainly: PfCDPK4 kinase inhibitors, biochemical, TCAMS library (AID 1159588; cut-off not given, nearly all actives have IC50 up to about 0.91 µM). The conditions noted are these: recombinant PfCDPK4, Kinase-Glo ATP depletion luminescence.

Chain of Calcium-dependent protein kinase 1 (Plasmodium falciparum (isolate 3D7)) (P62344 whole entry, looked up): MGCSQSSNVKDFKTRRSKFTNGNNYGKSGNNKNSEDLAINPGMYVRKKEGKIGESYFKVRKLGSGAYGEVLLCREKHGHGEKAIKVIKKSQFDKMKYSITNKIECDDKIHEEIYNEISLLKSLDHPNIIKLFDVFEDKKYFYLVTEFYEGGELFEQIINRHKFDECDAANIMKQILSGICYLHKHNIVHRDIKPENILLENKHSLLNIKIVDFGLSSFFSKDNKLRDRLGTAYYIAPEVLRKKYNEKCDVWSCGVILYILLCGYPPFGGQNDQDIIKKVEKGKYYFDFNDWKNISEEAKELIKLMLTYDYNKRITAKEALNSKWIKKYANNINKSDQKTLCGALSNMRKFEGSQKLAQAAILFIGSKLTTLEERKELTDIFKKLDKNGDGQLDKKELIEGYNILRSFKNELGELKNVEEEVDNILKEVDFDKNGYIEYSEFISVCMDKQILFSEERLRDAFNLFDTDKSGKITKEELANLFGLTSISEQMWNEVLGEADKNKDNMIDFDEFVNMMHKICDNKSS
Chain of Plasmodium falciparum protein kinase 6 (PK6, PF3D7_1337100) (Q8IDW1 1-305): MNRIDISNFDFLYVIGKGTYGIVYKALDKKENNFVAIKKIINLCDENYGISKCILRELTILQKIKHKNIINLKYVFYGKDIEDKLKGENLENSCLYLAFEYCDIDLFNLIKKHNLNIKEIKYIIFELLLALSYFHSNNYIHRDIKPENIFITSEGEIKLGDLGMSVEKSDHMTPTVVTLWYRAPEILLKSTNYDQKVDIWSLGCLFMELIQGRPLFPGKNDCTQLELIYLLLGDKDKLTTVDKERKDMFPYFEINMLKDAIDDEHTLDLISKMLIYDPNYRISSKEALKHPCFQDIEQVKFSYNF
Chain of Calcium-dependent protein kinase 4 (Plasmodium falciparum (isolate 3D7)) (Q8IBS5 whole entry, looked up): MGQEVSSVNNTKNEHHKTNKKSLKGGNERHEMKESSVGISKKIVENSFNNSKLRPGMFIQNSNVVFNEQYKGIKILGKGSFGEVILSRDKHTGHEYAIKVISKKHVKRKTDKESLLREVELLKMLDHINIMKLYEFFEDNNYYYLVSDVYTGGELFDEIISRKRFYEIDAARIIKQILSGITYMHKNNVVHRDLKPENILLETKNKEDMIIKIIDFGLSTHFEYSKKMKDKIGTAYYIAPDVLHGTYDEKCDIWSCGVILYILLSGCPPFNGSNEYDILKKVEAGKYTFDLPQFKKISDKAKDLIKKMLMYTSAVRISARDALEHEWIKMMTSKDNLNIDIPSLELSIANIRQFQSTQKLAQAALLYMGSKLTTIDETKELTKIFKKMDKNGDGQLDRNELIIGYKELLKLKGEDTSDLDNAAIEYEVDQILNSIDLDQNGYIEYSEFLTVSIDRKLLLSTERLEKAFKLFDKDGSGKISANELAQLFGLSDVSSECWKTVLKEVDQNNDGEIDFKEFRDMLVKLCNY
Chain of L-lactate dehydrogenase (Plasmodium falciparum (isolate CDC / Honduras)) (Q27743 whole entry, looked up): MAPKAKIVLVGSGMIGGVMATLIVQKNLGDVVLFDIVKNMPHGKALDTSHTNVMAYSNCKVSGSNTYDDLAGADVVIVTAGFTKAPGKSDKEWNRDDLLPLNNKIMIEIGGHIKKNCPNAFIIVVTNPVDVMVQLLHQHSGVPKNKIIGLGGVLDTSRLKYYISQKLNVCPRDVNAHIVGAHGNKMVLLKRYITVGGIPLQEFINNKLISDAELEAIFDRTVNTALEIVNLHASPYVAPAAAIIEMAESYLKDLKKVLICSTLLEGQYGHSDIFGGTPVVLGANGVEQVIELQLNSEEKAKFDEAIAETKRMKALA
Chain of Protein kinase 7 (PK7), Plasmodium falciparum 3D7 (PF3D7_0213400) (Q7YTF7 1-343): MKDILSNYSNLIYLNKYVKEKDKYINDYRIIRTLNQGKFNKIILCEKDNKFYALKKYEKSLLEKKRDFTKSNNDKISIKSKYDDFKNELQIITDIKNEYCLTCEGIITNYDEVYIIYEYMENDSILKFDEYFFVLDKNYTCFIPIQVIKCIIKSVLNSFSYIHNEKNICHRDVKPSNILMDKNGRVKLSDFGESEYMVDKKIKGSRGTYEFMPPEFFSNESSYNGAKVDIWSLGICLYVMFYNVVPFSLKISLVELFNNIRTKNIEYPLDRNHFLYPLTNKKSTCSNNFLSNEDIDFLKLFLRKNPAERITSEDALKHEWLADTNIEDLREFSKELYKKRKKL

Usually inhibition stands for the change of the read-out against control, counted positive when it falls. Consider `CCOC(=O)c1cncc(/C=C/c2cc(C)cnc2N)c1`, for which the growth inhibition in assay [1] was 3%; in assay [4], 86% (active). For the same compound, the inhibition in assay [2] is 4%; in assay [3], -4%. Also, the result in assay [5], in assay [6], in assay [7] and in assay [8] was inactive.
For `Clc1ccc(OCc2ccccc2)c(Cc2ccc(-c3nc4ccncc4[nH]3)o2)c1`, the growth inhibition in assay [1] is 6%; in assay [4] it was 99% (active). Besides, the inhibition in assay [2] is 2%; in assay [3], -2%. Moreover, the result in assay [5], in assay [6], in assay [7] and in assay [8] was inactive.
Consider `Cc1cccc2[nH]c(-c3ccc(-c4cccc(NC(=O)Nc5ccsc5)c4)cc3)nc12`, for which the growth inhibition in assay [1] is 24%; in assay [4] it was 101% (active). Moreover, the values for the inhibition in assay [2] and in assay [3] were 24% and 8%, respectively. The result in assay [5], in assay [6], in assay [7] and in assay [8] was inactive.
For `COc1ccc(C(=O)Nc2nonc2-c2ccc(OC)c(OC)c2)cc1Cl`, the growth inhibition in assay [1] and in assay [4] was 97% (active) in each case. Moreover, the values for the inhibition in assay [2] and in assay [3] were 6% and 0%, respectively. Besides, the outcome in assay [5], in assay [6], in assay [7] and in assay [8] was inactive.
For the compound `CCOc1cc(C(=O)N[C@@H](Cc2ccccc2)[C@H](O)CNCc2cc(OC)cc(OC)c2)cc(N2CCCS2(=O)=O)c1`, the growth inhibition in assay [1] is 66% (active); in assay [4], 94% (active). Besides, the figures for the inhibition in assay [2] and in assay [3] were -5% and 0%, respectively. The result in assay [5], in assay [6], in assay [7] and in assay [8] was inactive.
Regarding `Cc1c(C(=O)[C@@H]2C[C@H]2CN2CCC(N3CCCCC3)CC2)sc2ccccc12`, the results for the growth inhibition in assay [1] and in assay [4] were 19% and 94% (active), respectively. For the same compound, the inhibition in assay [2] is 35%; in assay [3] it was -1%. For the same compound, the outcome in assay [5], in assay [6], in assay [7] and in assay [8] was inactive.
For the compound `COc1cccc(NC(=O)Nc2ccc(-c3oc(C(=O)NCC(c4ccccc4)N(C)C)cc3-c3ccncc3)cc2)c1` (stereo not given), the growth inhibition is 99% (active) in assay [1] and 101% (active) in assay [4]. Besides, the inhibition in assay [2] is 6%; in assay [3], 2%. The outcome in assay [5], in assay [6], in assay [7] and in assay [8] was inactive.
As to `CCCCOP(=O)(COc1ccc(CCN(CC(O)COc2cccc3[nH]c4ccccc4c23)CC(O)COc2cccc3[nH]c4ccccc4c23)cc1)C1CCCCC1` (stereo not given), the growth inhibition in assay [1] was 92% (active); in assay [4] it was 89% (active). The inhibition in assay [2] was 7%; in assay [3] it was 4%. For the same compound, the outcome in assay [5], in assay [6], in assay [7] and in assay [8] was inactive.
`CCC(CC)(Cc1ccccc1)NC(=O)[C@H](CC1CCCCC1)Nc1ccc(C#N)c2ccccc12`: the growth inhibition in assay [1] was 76% (active); in assay [4] it was 95% (active). Moreover, the values for the inhibition in assay [2] and in assay [3] were 4% and -5%, respectively. Besides, the result in assay [5], in assay [6], in assay [7] and in assay [8] was inactive.
As to `Cc1[nH]cc(Br)c(=O)c1-c1ccc(Oc2ccc(OC(F)(F)F)cc2)cc1`, the growth inhibition in assay [1] is 92% (active); in assay [4] it was 96% (active). The results for the inhibition in assay [2] and in assay [3] were 22% and -2%, respectively. The result in assay [5], in assay [6], in assay [7] and in assay [8] was inactive.
On to `C=CCc1cc(Cc2cnc(N)nc2N)c2ccc(C)nc2c1OC`, for which the values for the growth inhibition in assay [1] and in assay [4] were -1% and 96% (active), respectively. The inhibition in assay [2] was 11%; in assay [3], -4%. The outcome in assay [5], in assay [6], in assay [7] and in assay [8] was inactive.
As to `N/C(=N\c1cccc(Cc2ccc([N+](=O)[O-])cc2)n1)Nc1ccccc1`, the growth inhibition in assay [1] was 19%; in assay [4], 96% (active). Also, the inhibition in assay [2] was 28%; in assay [3], 4%. Moreover, the result in assay [5], in assay [6], in assay [7] and in assay [8] was inactive.
Regarding `O=C(NCCCN1CCC(Cc2ccccc2)CC1)c1cc2c(Cl)nc3ccccc3c2s1`, the growth inhibition in assay [1] is 40%; in assay [4], 98% (active). Further, the inhibition in assay [2] is 22%; in assay [3], -3%. Further, the outcome in assay [5], in assay [6], in assay [7] and in assay [8] was inactive.
In the case of `O=C(/C=C/c1ccc(Cl)c(Cl)c1)NCCCCCN1CC[C@H](NC(=O)c2sc3ccccc3c2Cl)C1`, the values for the growth inhibition in assay [1] and in assay [4] were 3% and 97% (active), respectively. In addition, the inhibition in assay [2] was 26%; in assay [3], -2%. Besides, the result in assay [5], in assay [6], in assay [7] and in assay [8] was inactive.
Consider `CCN(CC)S(=O)(=O)c1ccc(C(=O)Oc2ccccc2N(Cc2ccc(OC)cc2)C2=NS(=O)(=O)c3ccccc32)cc1`, for which the growth inhibition is 63% (active) in assay [1] and 98% (active) in assay [4]. The inhibition in assay [2] was 0%; in assay [3], -3%. The result in assay [5], in assay [6], in assay [7] and in assay [8] was inactive.
For `COc1ccc(OCCON)cc1`, the results for the growth inhibition in assay [1] and in assay [4] were -3% and 98% (active), respectively. For the same compound, the inhibition is 0% in assay [2] and -2% in assay [3]. Further, the result in assay [5], in assay [6], in assay [7] and in assay [8] was inactive.
Turning to `O=C(/C=C/c1cccc(Br)c1)NCCCCCN1CCC(c2c[nH]c3ccccc23)CC1`, the growth inhibition in assay [1] was 15%; in assay [4], 100% (active). The inhibition was 38% in assay [2] and 0% in assay [3]. Further, the result in assay [5], in assay [6], in assay [7] and in assay [8] was inactive.
For the compound `CCc1cc(OC)ccc1C1CCN(CCCCNC(=O)c2ccc(NC(=O)c3ccc(Cl)cc3)cc2)CC1`, the growth inhibition is 61% (active) in assay [1] and 95% (active) in assay [4]. Besides, the inhibition is 23% in assay [2] and 6% in assay [3]. Moreover, the outcome in assay [5], in assay [6], in assay [7] and in assay [8] was inactive.
As for `COc1cc2nc(N3CCC(CNC(=O)c4ccc(-c5ccccc5)cc4)CC3)nc(N)c2cc1OC`, the growth inhibition in assay [1] is 92% (active); in assay [4], 93% (active). The inhibition is 11% in assay [2] and -1% in assay [3]. Further, the result in assay [5], in assay [6], in assay [7] and in assay [8] was inactive.
As for `O=C(NCCCCN1CCC(c2ccc3ccccc3c2O)CC1)c1ccc(-c2ccc(Cl)cc2)cc1`, the growth inhibition is 99% (active) in assay [1] and 101% (active) in assay [4]. For the same compound, the results for the inhibition in assay [2] and in assay [3] were 84% (active) and -2%, respectively. Further, the result in assay [5], in assay [6], in assay [7] and in assay [8] was inactive.
